Measured values reported in PubChem BioAssay (Tox21).
Values joined by “and” are separate entries in the source; they are usually repeats but may differ in a detail not shown here. Equal values may be shown once. Inconclusive results are not listed. The source holds several records for some structures; these can differ, active in one and inactive in another. Active and inactive are the calls of the source. Unless noted, calls come from the whole dose curve; as a rule, active = well fitted curve in the direction sought with a large enough effect in the repeat runs; inconclusive = weak or mixed curves; inactive = no such curve, though single readings can be large; an effect the other way counts as inactive or inconclusive.

Experiments:
[1] = A CellTox Green Cytotoxicity Assay to monitor cytotoxicity in HepG2 cells - 8 hour (AID 1224890); note: nearly all actives have a fitted effect of over 45% in size
How it was run: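 Continuous culture of HepG2 cells with a membrane-impermeant DNA dye; rising fluorescence marks dead cells. Compound exposure lasted up to 40 h at 37 C, with reads every 8 h from 0 h.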

[2] = qHTS assay to identify small molecule antagonists of the estrogen receptor alpha (ER-alpha) signaling pathway using the BG1 cell line in the presence of 0.1 nM 17-beta-estradiol - cell viability counter screen (AID 1259241); note: nearly all actives have a fitted effect of over 40% in size; note: potency is the fitted concentration of half-maximal effect
How it was run: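 In this screen, hormone-deprived VM7Luc4E2 cells were seeded at 4,000 per well, dosed with compound and 0.1 nM estradiol final, and incubated 22 hr at 37C and 5% CO2; fluorogenic live-cell protease signal reported viability.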

[3] = qHTS assay to identify small molecule antagonists of the androgen receptor (AR) signaling pathway using the MDA cell line in the presence of 0.5 nM R1881 - cell viability counter screen (AID 1259242); note: nearly all actives have a fitted effect of over 45% in size
How it was run: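 Fluorescence from CellTiter-Fluor, which reports protease activity of live cells, was read 30 min after reagent addition to MDA-kb2 cells that had been incubated 16 hr with compound and 0.5 nM R1881.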

[4] = qHTS assay to identify small molecule HDAC inhibitors (AID 1259364); note: nearly all actives have a fitted effect of over 45% in size; note: potency is the fitted concentration of half-maximal effect
How it was run: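 Endogenous HDAC class I/II activity was measured in wild-type HCT-116 cells by HDAC-Glo luminescence after 2 h compound treatment.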

[5] = qHTS assay to identify small molecule HDAC inhibitors - cell viability counter screen (AID 1259365); note: series mostly up to about 92 µM; nearly all actives have a fitted effect of over 50% in size
How it was run: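 Measured quantity is CellTiter-Glo luminescence from wild-type HCT-116 cells after compound incubation of 2hr at 37C, 5% CO2; reagent developed 30min at room temperature.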

[6] = qHTS assay to identify small molecule agonists of the sonic hedgehog signaling (Shh) pathway - cell viability counter screen (AID 1259366); note: nearly all actives have a fitted effect of over 50% in size; note: potency is the fitted concentration of half-maximal effect
How it was run: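 In quantitative high-throughput format, 3T3 Gli1-Luc cells were exposed to compounds for 24hr and multiplexed for viability using CellTiter-Fluor, incubated 1hr at 37C before the fluorescence read.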

[7] = qHTS assay to identify small molecule antagonists of the sonic hedgehog signaling (Shh) pathway - cell viability counter screen (AID 1259367); note: nearly all actives have a fitted effect of over 55% in size; note: potency is the fitted concentration of half-maximal effect
How it was run: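 NIH/3T3-derived Gli1-Luc reporter cells, 2,000/well, plated 4 hr before compound addition, then stimulated with conditioned medium for 24 hr at 37C. Viability measured in the same wells by CellTiter-Fluor fluorescence, reagent added at 23 hr for 1 hr.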

[8] = qHTS assay to identify small molecule agonists of the sonic hedgehog signaling (Shh) pathway (AID 1259368; calls by dose curve;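 note: NIH/3T3-derived 3T3Gli1-Luc cells carrying a stable Gli1-driven firefly luciferase reporter; series mostly up to about 92 µM; nearly all actives have a fitted effect of over 15% in size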)
How it was run: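 Luminescent signal was taken as a measure of Gli1-controlled luciferase expression in stably transfected NIH/3T3-derived cells that had been treated for 24 hr with compounds delivered in DMSO.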

[9] = qHTS assay to identify small molecule antagonists of the sonic hedgehog signaling (Shh) pathway (AID 1259369; calls by dose curve; note: nearly all actives have a fitted effect of over 45% in size; note: potency is the fitted concentration of half-maximal effect)
How it was run: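 Screening used 3T3Gli1-Luc cells at 2,000 per well, compounds delivered in DMSO, and conditioned medium as agonist stimulus; plates incubated 24hr at 37 C and 5% CO2 before a 30min luciferase step.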

[10] = qHTS assay to identify small molecule agonists of the androgen receptor (AR) signaling pathway in the presence of an antagonist - cell viability counter screen (AID 1259379); note: nearly all actives have a fitted effect of over 25% in size; note: potency is the fitted concentration of half-maximal effect
How it was run: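 In MDA-kb2 cells (human breast carcinoma, MMTV-luciferase), compounds at 15 concentrations plus 3.0uM nilutamide; 16 hr, 37C, 0% CO2; CellTiter-Fluor fluorescence read for viability.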

[11] = qHTS assay to identify small molecule agonists of the estrogen receptor beta (ER-beta) signaling pathway - cell viability counter screen (AID 1259380); note: nearly all actives have a fitted effect of over 30% in size; note: potency is the fitted concentration of half-maximal effect
How it was run: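 Viability of ER-beta-UAS-bla HEK293T cells was determined by CellTiter-Glo luminescence following 16 hr treatment with test compounds at 37C.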

[12] = qHTS assay to identify small molecule agonists or antagonists of the thyroid stimulating hormone receptor (TSHR) signaling pathway - wild type cell line counter screen (AID 1259384; calls by dose curve)
How it was run: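 Wild-type Hek293 cells, 800/well, 18 h at 37C, then compound with Ro20-1724 for 30 min RT. cAMP by HTRF (cAMP-d2/anti-cAMP cryptate), 1 h RT, fluorescence read. 15 concentrations, triplicates.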

[13] = qHTS assay to identify small molecule phospholipidosis (PLD) inducers (AID 1259344; active = well fitted curve in the direction sought with a large enough effect; an effect the other way counts as inactive or inconclusive)
How it was run: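 HepG2 cells, 900/well, treated with compound plus LipidTOX Red for 24 h at 37 C; amiodarone positive and DMSO negative controls. Fixed with paraformaldehyde/Hoechst, then high-content imaging scored LipidTOX pit count and integrated intensity per well and per cell.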

[14] = target: Estrogen receptor beta (Homo sapiens) (UniProt Q92731); experiment: qHTS assay to identify small molecule agonists of the estrogen receptor beta (ER-beta) signaling pathway (AID 1259377; active = well fitted activation curve with a large enough effect in the signal ratio in the repeat runs, not every such curve was filed as active; the % refers to the signal ratio)
How it was run: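 Reporter cells (HEK293T, ER-beta-UAS-bla) receive compounds or DMSO after a 6 hr pre-incubation. They then incubate 16 hr at 37C/5% CO2, and fluorescence from LiveBLAzer B/G substrate is measured after 2 hours at room temperature.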

[15] = target: Estrogen receptor beta (Homo sapiens) (UniProt Q92731); experiment: qHTS assay to identify small molecule antagonists of the estrogen receptor beta (ER-beta) signaling pathway (AID 1259378; active = well fitted inhibition curve with a large enough effect in the signal ratio in the repeat runs, not every such curve was filed as active; the % refers to the signal ratio; note: potency is the fitted concentration of half-maximal effect)
How it was run: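 ER-beta-UAS-bla HEK293T cells in 2% charcoal-stripped FBS medium treated with compound plus 1nM final 17-beta-estradiol for 16 hr at 37C. Beta-lactamase reporter read by FRET substrate fluorescence after 2 hours at room temperature.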

[16] = qHTS assay to identify small molecule antagonists of the estrogen receptor beta (ER-beta) signaling pathway - cell viability counter screen (AID 1259382); note: series mostly up to about 92 µM; nearly all actives have a fitted effect of over 55% in size
How it was run: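 Tox21 10K library tested in qHTS format on ER-beta-bla HEK293T cells stimulated with 1nM E2; 16 hr treatment at 37C. Same-well CellTiter-Glo luminescence served as the cell viability measure.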

[17] = target: Androgen receptor (Homo sapiens) (UniProt P10275); experiment: qHTS assay to identify small molecule antagonists of the androgen receptor (AR) signaling pathway using the MDA cell line in the presence of 0.5 nM R1881 (AID 1259243); note: nearly all actives have a fitted effect of over 50% in size; note: potency is the fitted concentration of half-maximal effect
How it was run: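 Inhibition of R1881 (0.5 nM final) induced reporter signal was measured in human MDA-kb2 cells; note the MMTV promoter also responds to GR. Exposure lasted 16 hr at 37C.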

[18] = target: Estrogen receptor (Homo sapiens) (UniProt P03372); experiment: qHTS assay to identify small molecule antagonists of the estrogen receptor alpha (ER-alpha) signaling pathway using the BG1 cell line in the presence of 0.1 nM 17-beta-estradiol (AID 1259244); note: nearly all actives have a fitted effect of over 50% in size; note: potency is the fitted concentration of half-maximal effect
How it was run: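 Quantitative high-throughput screen in VM7Luc4E2 cells: compound plus 0.1 nM E2 (final), 22 h, 37C, 5% CO2; ONE-Glo added, 30 min room temperature, luminescence measured.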

[19] = target: Androgen receptor (Homo sapiens) (UniProt P10275); experiment: qHTS assay to identify small molecule agonists of the androgen receptor (AR) signaling pathway in the presence of an antagonist (AID 1259381; calls by dose curve; note: nearly all actives have a fitted effect of over 15% in size)
How it was run: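 Here, 15-concentration compound series were pin-transferred onto MDA-kb2 MMTV-luciferase cells already dosed with nilutamide (3.0uM final). After 16hr at 37C, ONE-Glo was added and luminescence read 30min later at room temperature.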

[20] = target: Estrogen receptor (Homo sapiens) (UniProt P03372); experiment: qHTS assay to identify small molecule agonists of the estrogen receptor alpha (ER-alpha) signaling pathway in the presence of an antagonist (AID 1259383; calls by dose curve; note: nearly all actives have a fitted effect of over 15% in size; note: potency is the fitted concentration of half-maximal effect; for activation: top concentration of the series differs between compounds)
How it was run: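 In VM7Luc4E2 cells, 4,000 per well, compounds at 15 concentrations were co-incubated 22hr at 37C with 10.0nM final ICI-182,780. Luminescence from the stably transfected 4×ERE-luciferase reporter was recorded 30min after ONE-Glo addition.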

Measured: Potency

Chain of Estrogen receptor (Homo sapiens) (P03372 whole entry, looked up): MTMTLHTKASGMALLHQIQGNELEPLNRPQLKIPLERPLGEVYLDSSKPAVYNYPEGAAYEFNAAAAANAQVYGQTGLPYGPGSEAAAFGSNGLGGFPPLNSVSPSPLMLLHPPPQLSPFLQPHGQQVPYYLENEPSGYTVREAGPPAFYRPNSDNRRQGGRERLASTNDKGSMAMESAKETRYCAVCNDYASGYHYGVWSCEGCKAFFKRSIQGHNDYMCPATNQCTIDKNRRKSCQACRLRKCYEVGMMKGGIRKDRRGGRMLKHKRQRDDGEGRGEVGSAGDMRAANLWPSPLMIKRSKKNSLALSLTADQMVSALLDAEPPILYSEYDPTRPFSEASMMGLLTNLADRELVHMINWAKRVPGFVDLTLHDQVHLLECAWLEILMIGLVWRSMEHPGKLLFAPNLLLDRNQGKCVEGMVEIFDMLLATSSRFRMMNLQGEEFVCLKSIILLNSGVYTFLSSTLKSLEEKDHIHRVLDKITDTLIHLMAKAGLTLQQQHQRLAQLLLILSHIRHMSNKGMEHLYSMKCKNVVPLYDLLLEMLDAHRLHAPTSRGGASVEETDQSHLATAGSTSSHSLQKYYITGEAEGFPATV
Chain of Androgen receptor (Homo sapiens) (P10275 whole entry, looked up): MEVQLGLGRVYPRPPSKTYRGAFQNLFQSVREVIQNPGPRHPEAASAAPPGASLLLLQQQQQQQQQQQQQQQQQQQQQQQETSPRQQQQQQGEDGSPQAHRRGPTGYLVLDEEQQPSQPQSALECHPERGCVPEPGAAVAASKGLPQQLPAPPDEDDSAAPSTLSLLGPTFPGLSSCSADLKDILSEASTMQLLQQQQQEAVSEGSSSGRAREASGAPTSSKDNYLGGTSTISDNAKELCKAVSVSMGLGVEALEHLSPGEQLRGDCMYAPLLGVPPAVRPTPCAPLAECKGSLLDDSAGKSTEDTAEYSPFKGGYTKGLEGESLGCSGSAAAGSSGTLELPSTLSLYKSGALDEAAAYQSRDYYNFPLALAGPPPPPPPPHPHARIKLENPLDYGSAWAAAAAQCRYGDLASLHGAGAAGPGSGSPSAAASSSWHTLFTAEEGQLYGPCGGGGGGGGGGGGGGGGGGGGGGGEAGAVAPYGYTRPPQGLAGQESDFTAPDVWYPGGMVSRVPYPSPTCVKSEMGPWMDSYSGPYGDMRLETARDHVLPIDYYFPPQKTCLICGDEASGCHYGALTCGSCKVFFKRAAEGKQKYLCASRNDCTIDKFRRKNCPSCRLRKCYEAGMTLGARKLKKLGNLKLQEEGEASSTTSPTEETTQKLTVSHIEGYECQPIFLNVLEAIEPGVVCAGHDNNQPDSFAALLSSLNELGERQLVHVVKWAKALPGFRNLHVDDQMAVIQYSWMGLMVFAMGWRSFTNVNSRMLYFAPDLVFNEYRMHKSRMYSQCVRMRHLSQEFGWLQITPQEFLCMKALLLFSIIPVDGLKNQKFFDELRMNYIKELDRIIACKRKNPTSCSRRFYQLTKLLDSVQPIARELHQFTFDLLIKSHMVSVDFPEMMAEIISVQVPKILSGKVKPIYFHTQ
Chain of Estrogen receptor beta (Homo sapiens) (Q92731 whole entry, looked up): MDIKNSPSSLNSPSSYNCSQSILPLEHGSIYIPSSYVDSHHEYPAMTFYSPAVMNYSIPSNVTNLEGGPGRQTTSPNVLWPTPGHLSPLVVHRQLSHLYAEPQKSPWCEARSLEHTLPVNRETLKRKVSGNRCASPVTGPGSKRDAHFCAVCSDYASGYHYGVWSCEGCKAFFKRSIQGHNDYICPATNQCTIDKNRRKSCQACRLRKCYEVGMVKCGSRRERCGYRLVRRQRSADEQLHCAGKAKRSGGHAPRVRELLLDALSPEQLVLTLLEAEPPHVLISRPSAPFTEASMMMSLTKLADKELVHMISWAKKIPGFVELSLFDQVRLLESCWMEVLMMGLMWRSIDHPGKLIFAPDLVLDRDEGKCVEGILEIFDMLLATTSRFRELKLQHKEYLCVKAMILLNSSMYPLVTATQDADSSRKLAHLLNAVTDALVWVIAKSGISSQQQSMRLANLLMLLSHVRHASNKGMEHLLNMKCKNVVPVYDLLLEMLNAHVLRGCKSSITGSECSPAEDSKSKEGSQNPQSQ

C1=Cc2cccc3cccc1c23
not listed: [13] | [14] | [15] | [16] | [17] | [18] | [19] | [20]
inactive: all other assays above

Oc1cc(Cl)c(Cl)cc1Cl
not listed: [17] | [18] | [19] | [20]
inactive: all other assays above

C=CCc1ccc2c(c1)OCO2
not listed: [13] | [14] | [15] | [17] | [18] | [19] | [20]
inactive: all other assays above

O=[N+]([O-])c1ccc(O)c([N+](=O)[O-])c1
active: [2] 30.8 µM and 27.3 µM | [17] 30.8 µM and 54.5 µM | [18] 48.8 µM and 48.6 µM | [4] 30.8 µM and 27.3 µM | [7] 48.8 µM | [9] 30.8 µM and 30.6 µM | [10] 48.8 µM and 48.6 µM
not listed: [3] | [6] | [13] | [14] | [16]
inactive: all other assays above

COP(=S)(OC)Oc1cc(Cl)c(Cl)cc1Cl
54.1 µM (active) and inactive: [17]
not listed: [3] | [4] | [16]
inactive: all other assays above

Cc1cccc(N)c1N
29.6 µM (active) and inactive: [9]
not listed: [8] | [13] | [14] | [17] | [18] | [19] | [20]
inactive: all other assays above

CCC(C)(c1ccc(O)cc1)c1ccc(O)cc1
active: [9] 24.3 µM and 61.1 µM | [15] 0.243 µM | [20] 9.68 µM and 8.63 µM
not listed: [4] | [13] | [17] | [18] | [19]
inactive: all other assays above

CCOC(=S)S
inactive: [1] | [2] | [3] | [4] | [5] | [8] | [14] | [10] | [12]
active: [6] 38.6 µM and 20.6 µM | [7] 30.6 µM and 25.9 µM | [9] 10.9 µM and 13 µM | [11] 10.3 µM
